From paper PMC11006913 come the findings set out here.

Targets include HOXB6 (Homo sapiens, UniProt P17509 132-218); PRRX1 (Homo sapiens, UniProt P54821 80-166); HOXA4 (Homo sapiens, UniProt Q00056 201-287, W262F); VAX1 (Homo sapiens, UniProt Q5SQQ9 86-172, K157R).
Holding throughout (assay): PBM; 200 nM protein, PBS
What all share (details): dsDNA, one strand shown

For assay [1], the target named is HOXB4 (Homo sapiens, UniProt P17483 148-234).
In assay [2] the target is HOXB4 (Homo sapiens, UniProt P17483 148-234, V174I).
Assay [3] has as its target T1, PAX4 (Homo sapiens, UniProt O43316 9-242, R200K).
T1 sequence: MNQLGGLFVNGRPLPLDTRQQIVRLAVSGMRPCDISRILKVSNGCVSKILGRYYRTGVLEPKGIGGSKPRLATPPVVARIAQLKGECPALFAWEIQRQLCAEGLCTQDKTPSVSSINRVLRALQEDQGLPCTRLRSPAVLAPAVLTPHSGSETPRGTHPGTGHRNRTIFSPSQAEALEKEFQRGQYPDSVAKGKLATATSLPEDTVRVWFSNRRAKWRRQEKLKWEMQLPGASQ

Assay [4] concerns the target T2, PAX4 (Homo sapiens, UniProt O43316 9-242).
T2 sequence: T1 sequence with K192R

The target of assay [5] is T3, PAX4 (Homo sapiens, UniProt O43316 9-242, R200Q).
T3 sequence: T1 sequence with K192Q

The target in assay [6] is T4, PAX4 (Homo sapiens, UniProt O43316 9-242, F177V).
T4 sequence: T1 sequence with F169V, K192R

Assay [7] concerns the target T5, PAX4 (Homo sapiens, UniProt O43316 9-242, F177Y).
T5 sequence: T1 sequence with F169Y, K192R

Assay [8] has as its target T6, PAX4 (Homo sapiens, UniProt O43316 9-242, R227W).
T6 sequence: T1 sequence with K192R, R219W

Assay [9] deals with ALX1 (Homo sapiens, UniProt Q15699 118-204, L144V).
The target of assay [10] is ALX1 (Homo sapiens, UniProt Q15699 118-204, L144R).
Assay [11] addresses ALX1 (Homo sapiens, UniProt Q15699 118-204).
Assay [12] has as its target ALX3 (Homo sapiens, UniProt O95076 139-225, N203Q).
In assay [13] the target is ALX3 (Homo sapiens, UniProt O95076 139-225).
Assay [14] concerns the target ALX3 (Homo sapiens, UniProt O95076 139-225, L168Q).
The target in assay [15] is ALX3 (Homo sapiens, UniProt O95076 139-225, L168V).
Assay [16] addresses ALX3 (Homo sapiens, UniProt O95076 139-225, N203S).

Changes are numbered by the printed parent chain.

Sequence of ALX3 (Homo sapiens, UniProt O95076 139-225, N203S) (O95076 139-225 N203S): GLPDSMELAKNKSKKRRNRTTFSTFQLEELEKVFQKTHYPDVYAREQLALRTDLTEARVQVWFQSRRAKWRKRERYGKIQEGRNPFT
Sequence of ALX1 (Homo sapiens, UniProt Q15699 118-204, L144R) (Q15699 118-204 L144R): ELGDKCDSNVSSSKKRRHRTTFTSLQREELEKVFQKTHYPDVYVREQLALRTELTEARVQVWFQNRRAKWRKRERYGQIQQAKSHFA
Sequence of ALX3 (Homo sapiens, UniProt O95076 139-225, N203Q) (O95076 139-225 N203Q): as the sequence (O95076 139-225 N203S) above, with S65Q counted along it
Sequence of HOXA4 (Q00056 201-287 W262F): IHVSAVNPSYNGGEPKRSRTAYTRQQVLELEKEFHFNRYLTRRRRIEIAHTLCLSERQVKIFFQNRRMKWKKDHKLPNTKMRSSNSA
Sequence of ALX1 (Homo sapiens, UniProt Q15699 118-204) (Q15699 118-204): as the sequence (Q15699 118-204 L144R) above, with R27L counted along it
Sequence of ALX3 (Homo sapiens, UniProt O95076 139-225, L168V) (O95076 139-225 L168V): as the sequence (O95076 139-225 N203S) above, with L30V, S65N counted along it
Sequence of ALX3 (Homo sapiens, UniProt O95076 139-225) (O95076 139-225): as the sequence (O95076 139-225 N203S) above, with S65N counted along it
Sequence of HOXB6 (P17509 132-218): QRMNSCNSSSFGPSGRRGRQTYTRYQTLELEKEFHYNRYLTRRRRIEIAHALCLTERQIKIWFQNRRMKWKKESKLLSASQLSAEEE
Sequence of HOXB4 (Homo sapiens, UniProt P17483 148-234, V174I) (P17483 148-234 V174I): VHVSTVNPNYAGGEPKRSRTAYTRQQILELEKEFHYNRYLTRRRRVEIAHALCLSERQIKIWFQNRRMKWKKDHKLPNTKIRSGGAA
Sequence of ALX1 (Homo sapiens, UniProt Q15699 118-204, L144V) (Q15699 118-204 L144V): as the sequence (Q15699 118-204 L144R) above, with R27V counted along it
Sequence of HOXB4 (Homo sapiens, UniProt P17483 148-234) (P17483 148-234): as the sequence (P17483 148-234 V174I) above, with I27V counted along it
Sequence of VAX1 (Q5SQQ9 86-172 K157R): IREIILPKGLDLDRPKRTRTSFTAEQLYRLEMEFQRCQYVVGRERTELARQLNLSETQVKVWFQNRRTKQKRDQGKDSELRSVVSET
Sequence of PRRX1 (P54821 80-166): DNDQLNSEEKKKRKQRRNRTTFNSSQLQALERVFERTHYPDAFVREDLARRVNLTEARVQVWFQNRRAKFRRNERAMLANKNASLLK
Sequence of ALX3 (Homo sapiens, UniProt O95076 139-225, L168Q) (O95076 139-225 L168Q): as the sequence (O95076 139-225 N203S) above, with L30Q, S65N counted along it

As to CCCGGCGG, the binding signal in the assay with HOXB4 [1] was 7.64 upbm affinity estimate (log intensity, higher = more binding, comparable within an allelic series); with HOXB4 [2], 7.61 upbm affinity estimate (log intensity, higher = more binding, comparable within an allelic series).

As for GCACTTAA, in the assay with HOXB6, the binding signal is 10.9 upbm affinity estimate (log intensity, higher = more binding, comparable within an allelic series).

CACGCGTG: the binding signal in the assay with HOXB4 [1] was 7.77 upbm affinity estimate (log intensity, higher = more binding, comparable within an allelic series); in the assay with HOXB4 [2], 7.9 upbm affinity estimate (log intensity, higher = more binding, comparable within an allelic series); with PRRX1 it was 9.41 upbm affinity estimate (log intensity, higher = more binding, comparable within an allelic series).

Consider ACGGCTGG, for which the binding signal with HOXB4 [1] was 7.57 upbm affinity estimate (log intensity, higher = more binding, comparable within an allelic series); with PAX4 [3], 9.35 upbm affinity estimate (log intensity, higher = more binding, comparable within an allelic series); in the assay with PAX4 [4] it was 9.44 upbm affinity estimate (log intensity, higher = more binding, comparable within an allelic series); with HOXB4 [2], 7.93 upbm affinity estimate (log intensity, higher = more binding, comparable within an allelic series); in the assay with PAX4 [5] it was 9.48 upbm affinity estimate (log intensity, higher = more binding, comparable within an allelic series); with PAX4 [6] it was 9.33 upbm affinity estimate (log intensity, higher = more binding, comparable within an allelic series). Moreover, the binding signal was 9.33 upbm affinity estimate (log intensity, higher = more binding, comparable within an allelic series) in the assay with PAX4 [7] and 9.39 upbm affinity estimate (log intensity, higher = more binding, comparable within an allelic series) with PAX4 [8].

As for CCACTTTA, the binding signal with ALX1 [9] was 8.4 upbm affinity estimate (log intensity, higher = more binding, comparable within an allelic series); in the assay with ALX1 [10] it was 8.44 upbm affinity estimate (log intensity, higher = more binding, comparable within an allelic series); in the assay with ALX1 [11] it was 8.77 upbm affinity estimate (log intensity, higher = more binding, comparable within an allelic series).

As for ACGCGCAG, the binding signal with PRRX1 was 9.2 upbm affinity estimate (log intensity, higher = more binding, comparable within an allelic series).

Regarding CGGACCCG, the binding signal with HOXB4 [1] is 8.04 upbm affinity estimate (log intensity, higher = more binding, comparable within an allelic series); with HOXB4 [2] it was 7.9 upbm affinity estimate (log intensity, higher = more binding, comparable within an allelic series); with HOXB6 it was 9 upbm affinity estimate (log intensity, higher = more binding, comparable within an allelic series).

As to AATTAGCT, the binding signal in the assay with PAX4 [3] was 11.7 upbm affinity estimate (log intensity, higher = more binding, comparable within an allelic series); with PAX4 [4], 12.2 upbm affinity estimate (log intensity, higher = more binding, comparable within an allelic series); with ALX1 [9], 11.5 upbm affinity estimate (log intensity, higher = more binding, comparable within an allelic series); in the assay with ALX3 [12] it was 8.34 upbm affinity estimate (log intensity, higher = more binding, comparable within an allelic series); in the assay with PAX4 [5], 11.9 upbm affinity estimate (log intensity, higher = more binding, comparable within an allelic series); with ALX1 [10] it was 11.1 upbm affinity estimate (log intensity, higher = more binding, comparable within an allelic series). Further, the binding signal is 10.4 upbm affinity estimate (log intensity, higher = more binding, comparable within an allelic series) with PAX4 [6]; 12.2 upbm affinity estimate (log intensity, higher = more binding, comparable within an allelic series) with ALX3 [13]; 10.9 upbm affinity estimate (log intensity, higher = more binding, comparable within an allelic series) with PAX4 [7]; 10.3 upbm affinity estimate (log intensity, higher = more binding, comparable within an allelic series) in the assay with ALX3 [14]; 9.87 upbm affinity estimate (log intensity, higher = more binding, comparable within an allelic series) in the assay with ALX3 [15]; 10.9 upbm affinity estimate (log intensity, higher = more binding, comparable within an allelic series) with PAX4 [8]. For the same sequence, the binding signal with ALX1 [11] was 12.1 upbm affinity estimate (log intensity, higher = more binding, comparable within an allelic series); with HOXA4 it was 11.5 upbm affinity estimate (log intensity, higher = more binding, comparable within an allelic series); in the assay with ALX3 [16], 8.56 upbm affinity estimate (log intensity, higher = more binding, comparable within an allelic series); in the assay with VAX1, 12.4 upbm affinity estimate (log intensity, higher = more binding, comparable within an allelic series).

Take CGGGCTCC: the binding signal in the assay with HOXB4 [1] was 6.66 upbm affinity estimate (log intensity, higher = more binding, comparable within an allelic series); with PAX4 [3] it was 8.72 upbm affinity estimate (log intensity, higher = more binding, comparable within an allelic series); in the assay with PAX4 [4] it was 8.72 upbm affinity estimate (log intensity, higher = more binding, comparable within an allelic series); with HOXB4 [2], 6.92 upbm affinity estimate (log intensity, higher = more binding, comparable within an allelic series); with ALX3 [12], 7.6 upbm affinity estimate (log intensity, higher = more binding, comparable within an allelic series); with PAX4 [5], 9.02 upbm affinity estimate (log intensity, higher = more binding, comparable within an allelic series). The binding signal with PAX4 [6] is 8.99 upbm affinity estimate (log intensity, higher = more binding, comparable within an allelic series); in the assay with ALX3 [13], 7.17 upbm affinity estimate (log intensity, higher = more binding, comparable within an allelic series); with PAX4 [7], 8.93 upbm affinity estimate (log intensity, higher = more binding, comparable within an allelic series); with ALX3 [14], 7.45 upbm affinity estimate (log intensity, higher = more binding, comparable within an allelic series); with ALX3 [15] it was 7.45 upbm affinity estimate (log intensity, higher = more binding, comparable within an allelic series); in the assay with PAX4 [8], 9.04 upbm affinity estimate (log intensity, higher = more binding, comparable within an allelic series). For the same sequence, the binding signal with HOXA4 was 9.68 upbm affinity estimate (log intensity, higher = more binding, comparable within an allelic series); with ALX3 [16], 7.54 upbm affinity estimate (log intensity, higher = more binding, comparable within an allelic series); in the assay with PRRX1, 8.33 upbm affinity estimate (log intensity, higher = more binding, comparable within an allelic series); with VAX1, 6.27 upbm affinity estimate (log intensity, higher = more binding, comparable within an allelic series); with HOXB6 it was 8.31 upbm affinity estimate (log intensity, higher = more binding, comparable within an allelic series).

As to CTAATTGC, the binding signal is 12.9 upbm affinity estimate (log intensity, higher = more binding, comparable within an allelic series) in the assay with HOXB4 [1]; 13.7 upbm affinity estimate (log intensity, higher = more binding, comparable within an allelic series) with HOXB4 [2]; 11.5 upbm affinity estimate (log intensity, higher = more binding, comparable within an allelic series) with ALX1 [9]; 8.22 upbm affinity estimate (log intensity, higher = more binding, comparable within an allelic series) with ALX3 [12]; 11 upbm affinity estimate (log intensity, higher = more binding, comparable within an allelic series) in the assay with ALX1 [10]; 12.3 upbm affinity estimate (log intensity, higher = more binding, comparable within an allelic series) in the assay with ALX3 [13]. Moreover, the binding signal was 10.3 upbm affinity estimate (log intensity, higher = more binding, comparable within an allelic series) with ALX3 [14]; 9.7 upbm affinity estimate (log intensity, higher = more binding, comparable within an allelic series) with ALX3 [15]; 12.2 upbm affinity estimate (log intensity, higher = more binding, comparable within an allelic series) with ALX1 [11]; 11.4 upbm affinity estimate (log intensity, higher = more binding, comparable within an allelic series) with HOXA4; 8.29 upbm affinity estimate (log intensity, higher = more binding, comparable within an allelic series) in the assay with ALX3 [16]; 12.8 upbm affinity estimate (log intensity, higher = more binding, comparable within an allelic series) with VAX1. In the assay with HOXB6, the binding signal is 11.8 upbm affinity estimate (log intensity, higher = more binding, comparable within an allelic series).

As to CCGCGTCG, the binding signal with HOXB4 [1] is 7.75 upbm affinity estimate (log intensity, higher = more binding, comparable within an allelic series); in the assay with HOXB4 [2], 7.36 upbm affinity estimate (log intensity, higher = more binding, comparable within an allelic series).

In the case of CCGGAGCC, the binding signal in the assay with HOXA4 is 9.84 upbm affinity estimate (log intensity, higher = more binding, comparable within an allelic series); in the assay with HOXB6 it was 8.93 upbm affinity estimate (log intensity, higher = more binding, comparable within an allelic series).

As for CTTAAGTA, the binding signal with ALX1 [9] was 9.02 upbm affinity estimate (log intensity, higher = more binding, comparable within an allelic series); with ALX1 [10], 8.85 upbm affinity estimate (log intensity, higher = more binding, comparable within an allelic series); in the assay with ALX1 [11], 9.39 upbm affinity estimate (log intensity, higher = more binding, comparable within an allelic series).

Take ACGGCGGC: the binding signal with HOXB4 [1] was 7.36 upbm affinity estimate (log intensity, higher = more binding, comparable within an allelic series); with HOXB4 [2], 7.56 upbm affinity estimate (log intensity, higher = more binding, comparable within an allelic series); in the assay with VAX1, 7.25 upbm affinity estimate (log intensity, higher = more binding, comparable within an allelic series); in the assay with HOXB6 it was 9.12 upbm affinity estimate (log intensity, higher = more binding, comparable within an allelic series).

With ACCCGGGC, the binding signal was 9.17 upbm affinity estimate (log intensity, higher = more binding, comparable within an allelic series) with PAX4 [3]; 9.14 upbm affinity estimate (log intensity, higher = more binding, comparable within an allelic series) with PAX4 [4]; 9.34 upbm affinity estimate (log intensity, higher = more binding, comparable within an allelic series) with PAX4 [5]; 9.22 upbm affinity estimate (log intensity, higher = more binding, comparable within an allelic series) with PAX4 [6]; 9.24 upbm affinity estimate (log intensity, higher = more binding, comparable within an allelic series) with PAX4 [7]; 9.37 upbm affinity estimate (log intensity, higher = more binding, comparable within an allelic series) in the assay with PAX4 [8].

As for CGCCCGAG, the binding signal is 7.76 upbm affinity estimate (log intensity, higher = more binding, comparable within an allelic series) with HOXB4 [1] and 7.79 upbm affinity estimate (log intensity, higher = more binding, comparable within an allelic series) with HOXB4 [2].

For CGAACGCC, the binding signal with ALX1 [9] was 6.33 upbm affinity estimate (log intensity, higher = more binding, comparable within an allelic series); in the assay with ALX1 [10], 6.32 upbm affinity estimate (log intensity, higher = more binding, comparable within an allelic series); with ALX1 [11], 6.54 upbm affinity estimate (log intensity, higher = more binding, comparable within an allelic series).

As for CCGGCGCG, the binding signal with ALX1 [9] is 6.28 upbm affinity estimate (log intensity, higher = more binding, comparable within an allelic series); with ALX1 [10], 6.34 upbm affinity estimate (log intensity, higher = more binding, comparable within an allelic series); in the assay with ALX1 [11], 6.04 upbm affinity estimate (log intensity, higher = more binding, comparable within an allelic series).

On to ATCAAGTG, for which the binding signal with HOXB4 [1] was 10.2 upbm affinity estimate (log intensity, higher = more binding, comparable within an allelic series); with HOXB4 [2], 10.4 upbm affinity estimate (log intensity, higher = more binding, comparable within an allelic series).
